# HCV inhibitor: qHTS Assay for Inhibitors of Hepatitis C Virus (HCV). hit rate 3.4% among 340,000. Potency, µM (titrated, usually from 41.8 µM), without a hit: at the top dose activity change, negative = inhibition, actives largely listed as inhibitors. Huh7.5.1 HCVcc-Cre infection, luciferase reporter, 44 h. AID 651820, 2012
#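 After 44 h co-culture of compound, cells and HCVcc-Cre (~0.5 moi), substrate is added for 15 min at room temperature and luciferase measured over 15 sec. Cells were seeded at 1,000/well and pre-cultured 4 h.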
# AMA1 RON2 block: qHTS for Inhibitors of AMA1-RON; Towards Development of Antimalarial Drug Lead: Primary Screen. Plasmodium falciparum AMA1 (3D7) - RON2 peptide interaction. AlphaScreen AMA1-biotinylated RON2 peptide binding. Potency, µM (titrated, usually from 58.2 µM), without a hit: top-dose activity change, negative = inhibition, most hits filed as inhibitors. hit rate 0.2% among 360,000;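 note: 0% = vehicle wells and -100% = peptide control; nearly all actives have a fitted effect of over 45% in size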
#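 AMA1 (3D7) with his tag at 25 nM final met compounds first, then biotinylated RON2 peptide at 25 nM; detection used donor plus acceptor beads, 10 µg/mL apiece, read by AlphaScreen after 30 min at room temperature.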
# Pf growth 48h: Primary qHTS for delayed death inhibitors of the malarial parasite plastid, 48 hour incubation. P. falciparum luciferase growth in erythrocytes, 48 h. hit rate 5.9% among 310,000. Potency, µM (highest dose often 28.7 µM), inactives show at the highest dose activity change, negative = inhibition, most hits filed as inhibitors
#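 Here the parasites carry a stable luciferase gene and grow inside erythrocytes in Albumax-based RPMI medium with compound for one erythrocytic cycle. Activity is scored as loss of luminescent signal.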
# Pf growth 96h: Primary qHTS for delayed death inhibitors of the malarial parasite plastid, 96 hour incubation | Potency, µM (titrated, usually from 28.7 µM), without a hit: at the highest dose activity change, negative = inhibition, hits mostly inhibitors | P. falciparum luciferase reporter growth, 96 h | hit rate 6.9% among 320,000
#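 Parasite growth measured via integrated firefly luciferase reporter in P. falciparum. Infected erythrocytes at 2% hematocrit, 0.05% parasitemia final were treated 96 hours at 37 C under 5% CO2, and luminescence was read.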
# Starred values were filed as active, the others as inactive; u = inconclusive; x = not tested or not shown; [ ] = another dose, or the depositor's remark. In the library only some 11% were active in any assay of this set; here they are far more common. Calls come from the whole dose curve; as a rule, active = well fitted curve in the direction sought with a large enough effect; inconclusive = small, poorly fitted or top-dose-only effect, or another doubt; inactive = no such curve, though single readings can be large; an effect the other way counts as inactive or inconclusive. Unless noted, % is set by controls: 0 for no effect and ±100 for the full control effect; potency is the fitted concentration of half-maximal effect.
SMILES,HCV inhibitor,AMA1 RON2 block,Pf growth 48h,Pf growth 96h
O=C(NCCCN1CCCC1)c1ccc(CSCc2cccc(Cl)c2)o1,10µM*,-7.5%,x,u
N=c1c2c(n(Cc3ccc([N+](=O)[O-])cc3)c3c1CCC3)CCCC2,-8.1%,-2.9%,u,10.4µM*
COc1ccc(Br)cc1CN1CCC(N2CCCC2)CC1,u,u,9.28µM*,u
Cc1sc2ncnc(SCC(=O)Nc3ccc(S(=O)(=O)N4CCOCC4)cc3)c2c1C,17.9%,-6.8%,x,x
Cc1ccc(NC(=O)C2CCCN2S(=O)(=O)c2ccc3c(c2)n(C)c(=O)c(=O)n3C)cc1C (centres undefined),0.4%[8.37 µM],3.9%,5.7%,-10.7%
C=CCN1C(=O)C2(NNc3ccccc3O2)c2ccccc21 (centres undefined),2.8%,-15.8%,x,11.7µM*
Cn1ccc(C(=O)OCC(=O)Nc2cccc(Cl)c2)n1,16.1%,1.4%,30.0%,u
O=C(c1ccc(-c2cc(O)c3ncccc3c2)cc1)N1CCNCC1,x,x,9.28µM*,9.28µM*
COc1ccc(/C=C/C(=O)NC(=S)NNC(=O)c2cc(OC)c(OC)c(OC)c2)cc1,-28.5%,96.9%,14.7µM*,u
O=C(NCC1COc2ccccc2O1)c1ccc(Cl)c(S(=O)(=O)N2CCCC2)c1 (centres undefined),u,5.7%,9.28µM*,9.28µM*
CC1=NN(c2nc(N)nc(/C(C#N)=C/c3ccc([N+](=O)[O-])o3)n2)C(C)(C)C1,8.91µM*,8.7%,x,x
Cc1csc(CNC(=O)CC2C(=O)NCCN2Cc2ccc(F)cc2Cl)n1 (centres undefined),18.6%,41.5%,2.1%,-1.5%
COc1ccc(C2OCC(C)([N+](=O)[O-])CO2)cc1 (centres undefined),22.0%,16.9%,x,x
Cc1ccccc1NC(=O)C1CCCN(c2ncnc3onc(-c4ccc(F)cc4)c23)C1 (centres undefined),18.5%,-2.9%,9.28µM*,20.2%
Cc1ccc(C(=O)OC(C)C(=O)N(C)C2CCCCC2)cc1S(=O)(=O)N1CCCCC1 (centres undefined),u,-7.6%,11.7µM*,u
Cc1ccc(-c2nc3cc(N)ccc3o2)cc1Br,-8.0%,16.6%,88.3%,4.65µM*
Cc1cccc(NC(=O)c2ccc([N+](=O)[O-])o2)c1C,u,5.5%,15.0%,-11.5%
CCC(C)Nc1nc(-c2c[nH]c3ccccc23)cs1 (centres undefined),u,-10.5%,8.28µM*,u
CC(C)c1ccc(-c2nc(N3CCCCC3)[nH]c(=O)c2C#N)cc1,10.7%,-2.1%,-22.6%,-12.1%
Cc1nn(C)c(C)c1N=Cc1c(O)ccc2ccccc12,15.5%,37.7%,x,8.28µM*
CCC(C)C(=O)Nc1nc(C)c(-c2csc(Nc3ccc(Cl)cc3)n2)s1 (centres undefined),-25.1%,35.4%,13.1µM*,9.28µM*
COC(=O)CNC(=O)c1cc(-c2ccncc2)nc2c(C)c(Cl)ccc12,u,-15.8%,u,-55.5%
COC(=O)/C(C#N)=C1/C=Cc2ccccc2N1,8.1%,-18.9%,71.2%,79.1%
COc1ccc(-c2ccc(C(=O)NCc3ccc(N(C)C)cc3)c3occc23)c(C)c1,x,8.91µM*,x,x
CN(C)C(CNC(=O)C1CC(=O)N(c2cccc(C(F)(F)F)c2)C1)c1ccccc1 (centres undefined),x,24.3%,x,x
SMILES,HCV inhibitor,AMA1 RON2 block,Pf growth 48h,Pf growth 96h
CN1C(=O)c2ccccc2NC(=O)C1Cc1ccccc1 (centres undefined),7.3%,1.8%,6.5%,11.7µM*
CCN(CC)S(=O)(=O)N1CCC(C(=O)NCC2COc3ccccc3O2)CC1 (centres undefined),u,1.8%,u,475.7%
O=C(c1ccccc1)c1ccc2n1CC[C@H]2C(=O)O,x,x,5.2%[12.8 µM],-8.0%[12.8 µM]
O=C(Nc1ccc2c(c1)C(=O)NC2=O)c1cc(Cl)ccc1Cl,0.8%,-4.0%,8.7%,75.0%
N#Cc1ccc(NC(=O)COC(=O)C2CCC2)cc1,x,8.3%,x,x
c1ccc(OCCOCCOc2ccccc2)cc1,1.12µM*,0.2%,x,x
O=C1C=C(c2ccc(Oc3ccccc3)cc2)C[C@@H](c2ccc3c(c2)OCO3)C1,u,-18.5%,1.3%,-11.4%
COc1ccc(O)c(CN2CCCC(N3CCc4ccccc4C3)C2)c1 (centres undefined),-8.2%,22.6%,11.7µM*,u
